According to PubChem BioAssay AID1159580 (chemical genetic matrix, 2015):
“And” between values parts separate entries of the source, which are not always exact repeats. Equal values may be shown once. In all, about 5,500 compounds went through this assay and about 2,000 (36%) were called active. Inconclusive results (about 18%) are left out. Rule as the data show it: active = normalized growth mostly below about 0.91 (no sharp cut-off); inconclusive = no clear call, values can overlap the other calls; inactive = mostly above about 0.92. Some of the results follow.

Assay: chemical genetic growth profiling, strain panel (AID 1159580);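 also: tested at 20 µM; growth read once vehicle control cultures reached saturation at 30 °C; 1 = growth at the plate median or of vehicle wells; lower values mean less growth of the strain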
Conditions: S. cerevisiae deletion strains, growth OD

Measured: normalized growth

C/C=C(/C)C(=O)O[C@@H]1[C@H](OC(C)=O)[C@@]2(CO)C(CC1(C)C)C1=CCC3[C@@]4(C)CC[C@H](O[C@@H]5O[C@H](C(=O)O)[C@@H](O[C@@H]6O[C@H](CO)[C@@H](O)[C@H](O)[C@H]6O)[C@H](O)[C@H]5O[C@@H]5O[C@H](CO)[C@@H](O)[C@H](O)[C@H]5O)[C@](C)(CO)C4CC[C@@]3(C)[C@]1(C)C[C@H]2O (some centres not stated)
inactive: locus YAL021C, strain ccr4, active compounds read low 1.01 | locus YAL026C, strain drs2, active compounds read low 0.983 | locus YAL030W, strain snc1, active compounds read low 0.987 | locus YBL061C, strain skt5, active compounds read low 0.983 | locus YBR009C, strain hhf1, active compounds read low 0.938 | locus YBR021W, strain FUR4, active compounds read low 0.989 | locus YBR023C, strain chs3, active compounds read low 0.992 | locus YBR171W, strain sec66, active compounds read low 0.996 | locus YBR229C, strain ROT2, active compounds read low 1.01 | locus YBR231C, strain swc5, active compounds read low 0.979 | locus YBR279W, strain paf1, active compounds read low 0.989 | locus YCL011C, strain gbp2, active compounds read low 0.986 | locus YCL016C, strain dcc1, active compounds read low 0.994 | locus YCL029C, strain bik1, active compounds read low 1.03 | locus YCL061C, strain MRC1, active compounds read low 0.981 | locus YCL069W, strain vba3, active compounds read low 0.987 | locus YCR088W, strain abp1, active compounds read low 0.989 | locus YDL005C, strain med2, active compounds read low 0.982 | locus YDL035C, strain GPR1, active compounds read low 1.02 | locus YDL040C, strain nat1, active compounds read low 0.973 | locus YDL074C, strain BRE1, active compounds read low 0.999 | locus YDL101C, strain DUN1, active compounds read low 1.02 | locus YDL185W, strain tfp1, active compounds read low 1.02 | locus YDL192W, strain arf1, active compounds read low 1.02 | locus YDR001C, strain nth1, active compounds read low 0.981 | locus YDR069C, strain doa4, active compounds read low 0.982 | locus YDR101C, strain arx1, active compounds read low 1.01 | locus YDR137W, strain rgp1, active compounds read low 0.975 | locus YDR159W, strain sac3, active compounds read low 0.96 | locus YDR162C, strain NBP2, active compounds read low 1.02 | locus YDR195W, strain ref2 0.929 | locus YDR297W, strain sur2, active compounds read low 0.993 | locus YDR318W, strain mcm21, active compounds read low 1.03 | locus YDR334W, strain swr1, active compounds read low 0.985 | locus YDR335W, strain msn5, active compounds read low 0.989 | locus YDR388W, active compounds read low 1.02 | locus YDR392W, strain spt3, active compounds read low 0.874 | locus YDR502C, strain sam2, active compounds read low 1.02 | locus YEL003W, strain gim4, active compounds read low 0.992 | locus YEL037C, strain rad23, active compounds read low 0.991 | locus YEL061C, strain CIN8 (second series), active compounds read low 0.987 | locus YEL061C, strain CIN8, active compounds read low 1.01 | locus YER015W, strain faa2, active compounds read low 0.983 | locus YER016W, strain bim1, active compounds read low 0.991 | locus YER110C, active compounds read low 1.03 | locus YER111C, strain swi4, active compounds read low 0.968 | locus YER155C, strain BEM2 (second series), active compounds read low 0.997 | locus YER155C, strain BEM2, active compounds read low 0.999 | locus YER167W, strain BCK2, active compounds read low 1.01 | locus YFR010W, strain ubp6, active compounds read low 0.991 | locus YGL078C, strain dbp3, active compounds read low 1.02 | locus YGL086W, strain mad1, active compounds read low 1.03 | locus YGL167C, strain pmr1, active compounds read low 0.987 | locus YGL173C, strain kem1, active compounds read low 0.966 | locus YGL227W, strain vid30, active compounds read low 0.982 | locus YGL240W, strain doc1, active compounds read low 0.97 | locus YGL248W, strain PDE1, active compounds read low 1.01 | locus YGL253W, strain hxk2, active compounds read low 0.974 | locus YGR135W, strain pre9, active compounds read low 1.01 | locus YGR252W, strain gcn5, active compounds read low 0.965 | locus YHR013C, strain ard1, active compounds read low 0.965 | locus YHR027C, strain rpn1, active compounds read low 0.992 | locus YHR030C, strain SLT2, active compounds read low 1.01 and 0.987 | locus YHR079C, strain IRE1 (second series), active compounds read low 1.03 | locus YHR079C, strain IRE1, active compounds read low 0.972 | locus YHR094C, strain hxt1, active compounds read low 1.03 | locus YHR129C, strain ARP1, active compounds read low 1.01 | locus YHR142W, strain chs7, active compounds read low 1.01 | locus YHR200W, strain rpn10, active compounds read low 1.01 | locus YIL066C, strain RNR3, active compounds read low 1.01 | locus YIL073C, strain SPO22, active compounds read low 1.15 | locus YIL125W, strain kgd1, active compounds read low 1.02 | locus YIR030C, strain dcg1, active compounds read low 1.03 | locus YJL092W, strain hpr5, active compounds read low 0.989 | locus YJL095W, strain BCK1 (second series), active compounds read low 0.992 | locus YJL095W, strain BCK1, active compounds read low 1.02 and 0.969 | locus YJL115W, strain asf1, active compounds read low 0.989 | locus YJL129C, strain trk1, active compounds read low 0.984 | locus YJL134W, strain LCB3, active compounds read low 1 | locus YJL154C, strain vps35, active compounds read low 0.987 | locus YJL164C, strain tpk1, active compounds read low 1.01 | locus YJL166W, strain qcr8, active compounds read low 1 | locus YJL168C, strain set2, active compounds read low 1.01 | locus YJL187C, strain SWE1 (second series), active compounds read low 1.02 | locus YJL187C, strain SWE1, active compounds read low 0.996 | locus YJR043C, strain POL32, active compounds read low 0.99 | locus YJR066W, strain TOR1, active compounds read low 1.01
